Drawing on PubChem BioAssay (NCATS), this text covers outcome and max response for 29 compounds.

SMILES strings stand for the structures. Inconclusive results are not listed. Active and inactive are the calls of the source. The call rests on the fitted dose curve; in most records, active means well fitted inhibition curve with a large enough effect; inconclusive means small, poorly fitted or top-dose-only effect; inactive means flat fitted curve, though single readings scatter.
On the % scale 0 is the no-effect control and ±100 the full control effect.

This assay relates to HaCat. Briefly: Cytotoxic Profiling of Annotated Libraries Using Quantitative High-Throughput Screening (AID 1296008). Further: nearly all actives have a fitted effect of over 60% in size. Conditions: Five cell lines viability, CellTiter-Glo ATP luminescence, 48-72 h; max response: stronger effect = lower value. In short, it runs like this:
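Cytotoxicity was measured as CellTiter-Glo ATP luminescence, read after 10 min at room temperature. Compound treatment of the cells lasted 48 or 72 hr at 37 degrees Celsius in a qHTS format.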
In general terms: ATP-based viability assays read luminescence as a measure of living cells.
Regarding `Cc1cc(C)nc(SCC(=O)Nc2ncc(Cc3cccc4ccccc34)s2)n1`, the outcome was inactive.
In the case of `CC(C)(O)C(=O)N1CCN(c2ccc(C(F)(F)F)c(C3=C(c4c[nH]c5ccccc45)C(=O)NC3=O)c2)CC1`, the call was inactive.
Turning to `C#CCOc1ccc2c(c1)c(-c1ccc(C(C)C)cc1)nc(=O)n2C(C)C`, the compound was classed as inactive.
As to `C=C1CC[C@@H]2[C@](C)(CO)[C@H](O)CC[C@@]2(C)[C@@H]1/C=C/C1=CCOC1=O`, the outcome was inactive.
For the compound `CC[N+]1(C/C2=C/CCCCCC2)CCC(NC(=O)C2c3cc(Cl)ccc3Oc3ccc(Cl)cc32)CC1` (centres undefined), the max response is -26% (inactive).
As for `C/C=C/C=C/c1cc2c(C=O)c(O)c(CC=C(C)C)cc2o1`, the compound was called inactive.
As to `COc1cc2ncc(-c3ccccc3)nc2cc1OC`, the compound was called inactive.
`COc1cc(CCc2ccc(OCC=C(C)C)cc2)cc(OC)c1OC`: the compound was classed as inactive.
Regarding `O=C(Nc1ccc(-n2nc(C(F)(F)F)cc2C(F)(F)F)cc1)c1ccncc1F`, the max response was 3.3% (inactive).
With `COC(=O)c1sccc1S(=O)(=O)Nc1ccc(Nc2ccccc2)cc1OC`, the compound was called inactive.
The same measure, in the same setting: the result for `N#Cc1ccc(-c2ccc(S(=O)(=O)Nc3cccc(N)n3)cc2)cc1` reads “inactive”.
On to `CC(=O)OC[C@]12[C@H](OC(C)=O)C(=O)[C@@H]3[C@@H](O)[C@@]14O[C@@]3(C)COC(=O)c1cccnc1[C@@H](C)[C@H](C)C(=O)O[C@@H]([C@H](O)[C@@H]2OC(C)=O)[C@]4(C)O`, for which the compound was classed as inactive.
As to `Cc1cc(-c2cc(OC(=O)c3ccccc3)ccc2Cl)cc2nnc(Nc3ccc(OCCN4CCCC4)cc3)nc12`, the max response is 3.59% (inactive).
As to `COc1c(C(O)CC(C)C)ccc2c1C(=O)OCc1cc(C)cc(O)c1O2` (centres undefined), the max response is 0.403% (inactive).
For the compound `Nc1nc2c(c(N3CC[C@@H](N)C3)n1)CCCc1ccccc1-2`, the outcome was inactive.
As to `CN1CCN(C(=O)CN[C@@H]2C[C@H]2c2ccc(OCc3ccccc3)cc2)CC1`, the max response is -3.34% (inactive).
As for `CC(=O)OC1CCC2(C)C(CCC3(C)C2CC=C2C4C(C)C(C)CCC4(C)CCC23C)C1(C)C(=O)O` (centres undefined), the max response was 3.45% (inactive).
In the case of `O=C(Nc1cc(C(F)(F)F)cc(C(F)(F)F)c1)c1cnc(Cl)nc1C(F)(F)F`, the compound was classed as inactive.
Regarding `O=C(N[C@@H]1CCCc2c1cnn2-c1ccc(F)cc1F)c1ccccn1`, the max response is -21.6% (inactive).
As to `COC(=O)c1ccc2c(c1)nc(NC(=O)c1ccccc1)n2CCCc1ccccc1`, the result was inactive.
`COC1C(O)C(OC2CCC3(C)C(CCC45CCC6C7(COC(=O)C7)OC4(O)C6(C)CCC35)C2)OC(C)C1OC1OC(CO)C(OC2OC(CO)C(O)C(O)C2O)C(O)C1O` (centres undefined): the outcome was inactive.
Regarding `O=C(Nc1ccccc1)N1CCN(c2nc(-c3ccccc3)ns2)CC1`, the compound was classed as inactive.
On to `Cc1ccc(F)cc1S(=O)(=O)N[C@@H]1CCN(Cc2ccc(OC(C)C)cc2)C1`, for which the max response was -5.2% (inactive).
Same read-out and setting: next, `OC(CC1c2ccccc2-c2cncn21)C1CCCCC1` (centres undefined): -2.64% (inactive).
On to `CC(=O)OC1CC(O)(C(C)C)C2C(OC(=O)c3ccc(O)cc3)C=C(C)C(=O)CC12C` (centres undefined), for which the compound was called inactive.
Take `C=C1C(=O)OC2CC3(C)C(O)C(=O)C=C(C)C3CC12` (centres undefined): the max response was 0.297% (inactive).
Take `CC(=O)O[C@H]1CC2C(COC(=O)CC(C)C)=CO[C@@H](OC(=O)CC(C)C)C2[C@]12CO2` (some centres undefined): the max response was -12.1% (inactive).
Turning to `O=S(=O)(c1ccc(Cl)cc1)N1CCN(c2ccnc3cc(Cl)ccc23)CC1`, the result was inactive.
For `C/C=C\NC(=O)C1NC(=O)C(CC(N)=O)NC(=O)C(NC(=O)C(=O)C(C)CC)Cc2ccc(O)c(c2)-c2cccc3c2NC(=O)C3(O)C1O` (centres undefined), the compound was classed as inactive.
